Experimental data taken from PubChem BioAssay.
The source made the active and inactive calls. Unless noted, how the calls were made is not given here.

Legend:
[1] = A549 cell viability effects, profiling panel, calcein-AM fluorescence, 48 h, basal (AID 1162); conditions: higher = more signal; further: test concentration not given here
[2] = adipocyte viability effects, profiling panel, cell-based, 3T3-L1 adipocytes, calcein-AM fluorescence, 48 h, basal (AID 1163); conditions: 3T3-L1 adipocytes viability, higher = more signal; further: test concentration not given here
[3] = HepG2 cell viability effects, profiling panel, calcein-AM fluorescence, 48 h, basal (AID 1164); conditions: higher = more signal; further: test concentration not given here
[4] = MM1S cell viability effects, profiling panel, calcein-AM fluorescence, 48 h, basal (AID 1165); conditions: higher = more signal;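 further: viability of MM1S multiple myeloma cells under basal unstimulated conditions; test concentration not given here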
[5] = basal RPMI8226 viability, no added stimulus, profiling panel, cell-based, calcein-AM fluorescence, 48 h, PK04 Diversity Set (AID 1166); conditions: RPMI8226 myeloma viability, higher = more signal;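 further: cells grown under basal conditions without added stimulus; test concentration not given here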
[6] = basal HepG2 mitochondrial membrane potential changes, profiling panel, cell-based, JC-1 fluorescence, 24 h, 100 nL compound (AID 1167); conditions: higher = more signal; further: test concentration not given here
[7] = basal 3T3-L1 adipocyte mitochondrial potential changes, profiling panel, cell-based, JC-1 fluorescence, 3T3-L1 adipocytes, 24 h, 100 nL compound (AID 1168); conditions: JC-1 mitochondrial fluorescence, higher = more signal, called active from +8 up or from −8 down; further: test concentration not given here
[8] = basal RPMI8226 mitochondrial membrane potential changes, profiling panel, cell-based, JC-1 fluorescence, 24 h, 100 nL compound (AID 1169); conditions: RPMI8226 myeloma, JC-1 mitochondrial potential fluorescence, higher = more signal; further: test concentration not given here
[9] = basal MM1S mitochondrial membrane potential changes, profiling panel, cell-based, JC-1 fluorescence, 24 h, 100 nL compound (AID 1170); conditions: higher = more signal; further: test concentration not given here
[10] = A549 lung cancer cell viability effects, profiling panel, resazurin fluorescence, 24 h, PK04 Diversity Set (AID 1171); conditions: higher = more signal, called active from +8 up or from −8 down; further: test concentration not given here
[11] = HepG2 liver cancer cell viability effects, profiling panel, resazurin fluorescence, 24 h, PK04 Diversity Set (AID 1172); conditions: higher = more signal; further: test concentration not given here
[12] = basal S. cerevisiae growth modulation, no modifier, primary screen, OD600, strain BY4716, 24 h, basal condition (AID 1173); conditions: OD600, 24 h, higher = more signal, called active from +8 up or from −8 down
[13] = MM1S myeloma cell viability, profiling panel, resazurin fluorescence, basal, 24 h, PK04 Diversity Set (AID 1174); conditions: higher = more signal, called active from +8 up or from −8 down;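 further: MM1S multiple myeloma cell line; test concentration not given here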
[14] = target: Dihydroorotate dehydrogenase (quinone), mitochondrial (Plasmodium falciparum (isolate 3D7)) (UniProt Q08210); experiment: PfDHODH enzyme inhibitors, primary screen, biochemical, C-terminal His tag, absorbance 600 nm (AID 1175); conditions: DCIP absorbance 600 nm, higher = more signal, called active from +8 up or from −8 down;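 further: recombinant parasite enzyme with a five histidine tag at its C terminus; test concentration not given here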
Sequence of Dihydroorotate dehydrogenase (quinone), mitochondrial (Plasmodium falciparum (isolate 3D7)) (Q08210 whole entry, looked up): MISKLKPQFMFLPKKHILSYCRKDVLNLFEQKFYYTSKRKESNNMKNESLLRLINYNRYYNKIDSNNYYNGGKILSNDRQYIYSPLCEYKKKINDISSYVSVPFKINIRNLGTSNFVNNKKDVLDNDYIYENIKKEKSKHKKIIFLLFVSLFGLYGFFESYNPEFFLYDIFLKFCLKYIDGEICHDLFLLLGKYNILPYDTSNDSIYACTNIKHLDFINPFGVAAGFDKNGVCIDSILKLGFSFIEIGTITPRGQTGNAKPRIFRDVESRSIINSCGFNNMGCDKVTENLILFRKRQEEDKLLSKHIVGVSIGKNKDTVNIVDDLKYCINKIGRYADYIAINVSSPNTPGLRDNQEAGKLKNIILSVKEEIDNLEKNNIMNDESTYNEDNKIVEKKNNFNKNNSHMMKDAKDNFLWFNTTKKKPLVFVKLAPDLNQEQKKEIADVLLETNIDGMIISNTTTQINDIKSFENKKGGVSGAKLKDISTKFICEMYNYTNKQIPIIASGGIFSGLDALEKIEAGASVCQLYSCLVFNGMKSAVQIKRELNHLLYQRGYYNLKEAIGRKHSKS

[15] = P. aeruginosa biofilm formation inhibitors, primary screen, strain PAO1, LB-PBS medium, absorbance 600 nm (AID 1176); further: test concentration not given here; conditions: P. aeruginosa PAO1 growth/biofilm, A600, 12 h; higher = more signal
[16] = S. cerevisiae RM11-1a growth modifiers, primary screen, strain RM11-1a, OD600, basal, 24 h (AID 1177); conditions: OD600, 24 h, higher = more signal, called active from +8 up or from −8 down;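 further: cultures grown under basal conditions with no added stressor; test concentration not given here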
[17] = E. coli acrAB mutant growth effects, primary screen, E. coli filamentation inducers, strain DRC39, OD650, 24 h (AID 1178); conditions: higher = more signal, called active from +8 up or from −8 down;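 further: growth measured as culture turbidity by optical density at 650 nm; test concentration not given here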
[18] = E. coli acrAB mutant growth effects, primary screen, E. coli filamentation inducers, strain DRC39, OD650, 48 h (AID 1179);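 further: screen aims at cell division blockers that make cells filament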; conditions: E. coli DRC39 delta-acrAB growth, higher = more signal, called active from +8 up or from −8 down
[19] = RPMI8226 myeloma cell viability, profiling panel, resazurin fluorescence, basal, 24 h, PK04 Diversity Set (AID 1180); conditions: higher = more signal;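 further: RPMI8826 multiple myeloma cell line at 5000 cells per well; test concentration not given here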
[20] = target: E3 ubiquitin-protein ligase XIAP (Homo sapiens) (UniProt P98170); experiment: XIAP binders, primary screen, biophysical, small-molecule microarray, fluorescence 635 nm (AID 1181); conditions: small-molecule microarray binding, higher = more signal;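 further: score merges 667 nm emission and signal to noise over triplicate slides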
Sequence of E3 ubiquitin-protein ligase XIAP (Homo sapiens) (P98170 whole entry, looked up): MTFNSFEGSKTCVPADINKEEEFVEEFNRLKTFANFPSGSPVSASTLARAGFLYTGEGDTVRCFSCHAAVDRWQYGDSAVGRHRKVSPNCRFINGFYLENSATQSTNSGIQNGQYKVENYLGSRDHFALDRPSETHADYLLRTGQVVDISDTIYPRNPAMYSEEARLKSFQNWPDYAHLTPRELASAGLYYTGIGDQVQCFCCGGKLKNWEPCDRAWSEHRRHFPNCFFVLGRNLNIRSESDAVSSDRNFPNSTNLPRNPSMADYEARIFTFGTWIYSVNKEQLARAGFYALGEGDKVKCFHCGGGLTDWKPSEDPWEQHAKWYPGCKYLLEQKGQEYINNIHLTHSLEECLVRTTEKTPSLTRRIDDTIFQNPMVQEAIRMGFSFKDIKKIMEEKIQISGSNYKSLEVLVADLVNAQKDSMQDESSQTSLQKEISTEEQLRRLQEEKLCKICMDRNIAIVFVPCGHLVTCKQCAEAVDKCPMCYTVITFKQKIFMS

SMILES | z-score [1] | z-score [2] | z-score [3] | z-score [4] | z-score [5] | z-score [6] | z-score [7] | z-score [8] | z-score [9] | z-score [10] | z-score [11] | z-score [12] | z-score [13] | composite z-score [14] | z-score [15] | z-score [16] | z-score [17] | z-score [18] | z-score [19] | composite z-score [20]
COc1cc(COC(C)=O)ccc1OC(C)=O | 1.97 | 0.223 | 1.5 | -0.0098 | -1.49 | -0.367 | 0.374 (inactive) | -0.219 | 0.528 | 0.339 (inactive) | 0.858 | -0.715 (inactive) | 0.101 (inactive) | -0.942 (inactive) | 0.317 (inactive) | -1.35 (inactive) | 1.17 (inactive) | 0.871 (inactive) | 0.614 | -0.269
CC1(C)[C@@H]2CC(C(O)C3C=CC4C(=O)N(c5ccccc5)C(=O)C4N3Nc3ccc([N+](=O)[O-])cc3)=C[C@H]1C2 (stereo not given in full) | -0.0923 | -0.484 | -0.0345 | 0.114 | 0.287 | -1.41 | -2.48 (inactive) | 0.428 | -1.09 | 0.539 (inactive) | -0.128 | 0.318 (inactive) | 0.218 (inactive) | 0.634 (inactive) | 1.07 (inactive) | 0.08 (inactive) | -0.982 (inactive) | -0.512 (inactive) | 0.0954 | -0.141
CCCC[C@@H]1C[C@H]1[C@@H](NC(=O)c1ccco1)c1ccc(-c2ccccc2)cc1 | -0.359 | 0.222 | -1.05 | -0.15 | -1.03 | -1.07 | -0.168 (inactive) | -0.0532 | 0.0163 | -1.04 (inactive) | -0.9 | 1.22 (inactive) | -1.52 (inactive) | -3.3 (inactive) | 2.16 (inactive) | 0.505 (inactive) | -1.05 (inactive) | -1.2 (inactive) | -1.29 | 0.773
CO[C@H]1O[C@H](CO)[C@@H](OC(=O)Nc2ccc(C(F)(F)F)cc2)[C@H](OC(=O)Nc2ccc3c(c2)OCO3)[C@@H]1OC(=O)Nc1ccc2c(c1)OCO2 | -0.903 | 0.102 | -1.81 | -3.42 | -3.51 | -1.62 | -0.855 (inactive) | -1.32 | -1.36 | -1.99 (inactive) | -1.09 | 0.867 (inactive) | -2.45 (inactive) | 0.524 (inactive) | 1.54 (inactive) | 3.25 (inactive) | 1.53 (inactive) | 0.2 (inactive) | -1.97 | 0.098
CC(=O)NCCCC[C@@H]1NC(=O)[C@@H]2C[C@H](C(=O)NCCCCCNC(=O)CS)[C@H](c3cccc(OCCO)c3)N2C1=O | 0.189 | 0.767 | -0.884 | 0.28 | 0.403 | -1.12 | -0.843 (inactive) | 0.436 | -0.892 | 0.131 (inactive) | 0.77 | -0.719 (inactive) | 1.37 (inactive) | -29.3 (active) | 0.879 (inactive) | -0.86 (inactive) | 0.295 (inactive) | -0.171 (inactive) | 0.739 | -0.13
CCCC[C@@H]1C[C@H]1[C@@H](NC(=O)c1ccco1)c1ccccc1C(F)(F)F | -2.09 | -1.51 | -0.489 | -1.1 | -0.484 | -1.7 | -1.22 (inactive) | -0.583 | -0.481 | -0.26 (inactive) | -0.153 | 1.67 (inactive) | -1.25 (inactive) | -0.265 (inactive) | -0.0298 (inactive) | -0.064 (inactive) | -0.714 (inactive) | -0.127 (inactive) | -0.594 | 0.271
Cc1ccc(N2C(=O)c3ccccc3[C@@H](C(=O)NC3CC3)[C@@H]2c2ccc(CO)cc2)nc1 | -0.684 | 0.516 | -0.774 | 0.0291 | -2.27 | -0.0756 | -0.289 (inactive) | 0.755 | -0.446 | 0.771 (inactive) | -0.0178 | -0.625 (inactive) | 0.584 (inactive) | -0.162 (inactive) | 0.0714 (inactive) | -0.155 (inactive) | 0.659 (inactive) | 0.188 (inactive) | 0.154 | -0.128
O=C1C[C@]2(c3ccc([N+](=O)[O-])cc3)C(=O)N(CC(F)(F)F)c3cc(CO)ccc3[C@H]2N1C1CCCCC1 | 1.81 | -0.677 | 0.203 | 0.0687 | 1 | 0.38 | 0.986 (inactive) | 0.247 | 1.9 | -0.745 (inactive) | 0.0882 | 0.434 (inactive) | 0.679 (inactive) | -1.69 (inactive) | -0.686 (inactive) | -0.0434 (inactive) | 0.235 (inactive) | 0.16 (inactive) | 0.964 | -0.273
